Measured values as given in PubChem BioAssay AID743129 (Broad Institute, 2013).
Results with a measured potency or affinity are listed apart. The source made the active and inactive calls.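 Rule for the calls: active = cytotoxic compounds whose fitted half-maximal concentration is at most twice the highest valid tested dose; inconclusive = flat curve with 30 to 70% cell loss, or poor fit; inactive = the rest, including signal rising instead of falling.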

Experiment: HepG2 cell cytotoxicity, dose response, cytotoxicity control, ATP luminescence, dry powder, set 2 (AID 743129)
Settings: HepG2 viability, ATP luminescence (CellTiter-Glo), 72 h; series mostly up to 26 µM; activity change, negative = cytotoxicity: at the top concentration

Structure (SMILES) | activity change, negative = cytotoxicity | outcome
COC(=O)C1=C(C)N(Cc2ccccc2)C(=S)NC1c1ccc(Br)cc1 (stereo not drawn) | -2.68% (inactive) | –
CCOC(=O)c1c(-c2ccc(F)cc2)csc1NC(=O)CN1CCN(C)CC1 | 21.1% (inactive) | –
Fc1cccc2c1[nH]c(=S)n2CCOc1ccccc1 | 12.8% (inactive) | –
CCOC(=O)c1c(-c2ccc(OC)cc2)csc1NC(=O)CN(C)CC(=O)N(C)C | 6.85% (inactive) | –
Cc1cccc(OCCn2c(=S)[nH]c3cc(C(F)(F)F)ccc32)c1 | -10.2% (inactive) | –
Cc1ccc(OCCn2c(C)nc3ccccc32)cc1 | 15% (inactive) | –
CCOC(=O)c1c(-c2ccc(F)cc2)csc1NC(=O)CN1CCN(CC)CC1 | -0.94% (inactive) | –
Cc1ccc(OCCn2cnc3ccccc32)cc1 | -2.07% (inactive) | –
O=c1[nH]c2ccccc2n1CCOc1ccccc1 | – | inactive
Cc1ccccc1OCCn1c(=S)[nH]c2ccccc21 | -14.9% (inactive) | –
c1ccc(OCCn2cnc3ccccc32)cc1 | -27.1% (inactive) | –
CCOc1ccc(OCCn2c(=S)[nH]c3ccccc32)cc1 | -26.2% (inactive) | –
Cc1ccc(C(C)C)c(OCCn2c(=S)[nH]c3ccccc32)c1 | 39.7% (inactive) | –
S=c1[nH]c2ccccc2n1CCOc1ccc(Cl)cc1 | -7.15% (inactive) | –
Cc1ccc(OCCn2c(=S)[nH]c3ccccc32)c(C(C)C)c1 | – | inactive
COC(=O)C1=C(C)N(Cc2ccc(Br)cc2)C(=S)NC1c1ccc(F)cc1 (stereo not drawn) | 0.837% (inactive) | –
Fc1ccccc1OCCn1c(=S)[nH]c2ccccc21 | -13% (inactive) | –
S=c1[nH]c2ccccc2n1CCOc1ccccc1 | -11.9% (inactive) | –
COC(=O)C1=C(C)N(Cc2ccc(Br)cc2)C(=S)NC1c1ccc(OC)cc1 (stereo not drawn) | -26.8% (inactive) | –
COC(=O)C1=C(C)N(Cc2ccc(Cl)cc2)C(=S)NC1c1ccc(Br)cc1 (stereo not drawn) | -1.77% (inactive) | –
Cc1ccc2c(c1)[nH]c(=S)n2CCOc1ccccc1 | 29.2% (inactive) | –
Cc1ccc(OCCn2c(=S)[nH]c3ccccc32)cc1 | -23.9% (inactive) | –
S=c1[nH]c2cccc(Cl)c2n1CCOc1ccccc1 | -3.38% (inactive) | –
